# Assay outcomes as filed in PubChem.
# Only some compounds are listed: those with a hit (about 2.4% of all), similar ones and a draw of the others.
# D2 PAM-1 – Beta-Arrestin HTS for Positive Allosteric Modulators of the Human D2 Dopamine Receptor: Potentiators | potentiation, % (no concentration beside the values) | DiscoveRx D2 beta-arrestin cells, luminescence, 90 min; 100% = 57 uM dopamine signal | hit rate 0.23% among 360,000 | D(2) dopamine receptor (Homo sapiens), P14416 | AID 624464, 2012; in the data active = potentiation above about 50%
# Target sequence (P14416 whole entry, looked up): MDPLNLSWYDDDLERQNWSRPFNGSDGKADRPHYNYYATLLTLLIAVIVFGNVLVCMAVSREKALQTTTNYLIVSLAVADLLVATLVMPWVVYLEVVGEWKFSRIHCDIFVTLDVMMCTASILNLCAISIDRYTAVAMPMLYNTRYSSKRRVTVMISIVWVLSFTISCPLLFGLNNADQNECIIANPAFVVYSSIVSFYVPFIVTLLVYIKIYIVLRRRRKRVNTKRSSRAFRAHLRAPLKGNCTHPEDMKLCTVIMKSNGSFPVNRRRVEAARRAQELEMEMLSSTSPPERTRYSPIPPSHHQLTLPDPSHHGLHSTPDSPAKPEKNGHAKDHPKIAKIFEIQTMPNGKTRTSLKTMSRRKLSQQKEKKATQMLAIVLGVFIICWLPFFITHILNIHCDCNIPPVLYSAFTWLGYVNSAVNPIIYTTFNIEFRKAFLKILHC
#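 D2 cells co-treated with compound plus 50 nM dopamine (EC20) for 90 min at 37 deg C to detect potentiation. Beta-arrestin recruitment was read as enzyme-fragment luminescence after 1 h at ambient temperature. Full response was set by 57 uM dopamine.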
# D2 ag-1 – HTS Assay for Allosteric Agonists of the Human D2 Dopamine Receptor: Primary Screen for Agonists; D(2) dopamine receptor (Homo sapiens), P14416; HEK293 T-REx D2 cells, calcium flux agonist mode; activation, % at 2 µM; hit rate 0.53% among 340,000;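 active = activation over 3 SD above normal in the single-dose calcium agonist read, cut at about 30% in these data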; note: 0% is about no effect
#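 Tetracycline-induced HEK293 T-REx cells with force-coupled D2 receptor, plated overnight at 30 C, loaded with no-wash calcium dye. After a 10 s baseline, compound was pin-added and calcium flux read kinetically for 180 s; calcium rises flagged agonists.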
# D2 ag-2 – Beta-Arrestin HTS for Positive Allosteric Modulators of the Human D2 Dopamine Receptor: Agonists | D(2) dopamine receptor (Homo sapiens), P14416 | DiscoveRx PathHunter D2 beta-arrestin, luminescence, 90 min; 100% = 57 uM dopamine signal | activation, % (no concentration beside the values) | hit rate 0.084% among 360,000 | AID 624465, 2012; in the data active = activation above about 40%
#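 Agonist mode: compounds alone added to overnight-plated D2 PathHunter cells for 90 min at 37 C, with 57 uM final dopamine (EC100) defining full response. Beta-arrestin recruitment detected by chemiluminescent reagent, read after 1 h at ambient temperature.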
# D2 PAM-2 – HTS Assay for Positive Allosteric Modulators of the Human D2 Dopamine Receptor: Primary Screen for Potentiators | D(2) dopamine receptor (Homo sapiens), P14416 | HEK293 T-REx D2, calcium flux, EC20 dopamine potentiation | potentiation, % at 10 µM | hit rate 0.34% among 340,000;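 active = potentiation over 3 SD above the plate norm, cut at about 30% in these data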; note: 0% is about no effect
#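 Calcium flux readout, no-wash dye, 1 read/s. Inducible HEK293 Trex D2 line, overnight 30 C. Compound alone 180 s (agonist flags), then EC20 dopamine, another 180 s to score potentiation.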
# D2 antagonist – HTS Assay for Allosteric Antagonists of the Human D2 Dopamine Receptor: Primary Screen for Antagonists. inhibition, % at 10 µM. HEK293 TREx D2 cells, calcium flux, dopamine EC80. hit rate 2% among 340,000; in the data active = inhibition above about 30%; inactive = below that, where a call was filed; note: 0% is about no effect
#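 HEK293 T-REx D2 cells, tet-induced, calcium dye no-wash. Cpd pintool add, 180 s kinetic, then EC80 DA, 180 s kinetic. Ca flux read.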
# * = called active by the depositor; ? = inconclusive; · = no result given; ! = not confirmed by another sample.
SMILES,D2 PAM-1,D2 ag-1,D2 ag-2,D2 PAM-2,D2 antagonist
COc1ccccc1NC(=S)N(CCCN(C)C)Cc1cc2cc3c(cc2[nH]c1=O)OCO3,-3,·,-4,15,-7
COc1n[nH]c(C(=O)Nc2cc(Cl)ccc2Cl)c1[N+](=O)[O-],-3,0,-7,7,32*
O=C(Nc1cccc(F)c1)Nc1cnccn1,-9,1,1,11,-13
CC(=O)Nc1ccc(Sc2ncccc2C(=O)Nc2ccc(F)cc2)cn1,-4,33*,0,6,2
Nc1ccccc1C(=O)NCc1ccc(Cl)cc1,8,27,2,1,30*
N/C(=N\OC(=O)c1ccco1)c1ccccc1,?,0,9,7,-7
CC(C)c1ccc(NC(=O)c2cnc3sc(N4CCOCC4)nn3c2=O)cc1,·,0,·,17,·
CCOc1ccc(NC(=O)Cc2ccc(-n3c(C)nc4cccnc43)cc2)cc1,·,-1,·,-3,·
O=C(N/N=C/c1cn(-c2ccccc2)nc1-c1cc2ccccc2o1)c1ccccc1Br,-8,0,-3,-6,-5
CCOc1cc(/C=C2\SC(=S)N(C(C(=O)O)c3ccccc3)C2=O)ccc1O (stereo unspecified),-20,0,-11,12,-8
CCc1ccc(NC(=O)COC(=O)c2nc3nc(C)cc(C)n3n2)cc1,-11,0,0,37*,41*
COc1ccc2ccccc2c1/C=N/Nc1cccc(C(=O)O)c1,12,0,6,10,14
C/C(Cn1nnc([N+](=O)[O-])n1)=N\NC(=O)c1ccccc1,59*,1,7,2,-7
CCCOC(=O)Nc1nnc(CCC)s1,-8,1,-2,-15,44*
Cc1ccc(Cl)cc1N1CCN(S(=O)(=O)c2c(C(=O)N3CCOCC3)c(C)n(C)c2C)CC1,-13,0,2,15,38*
O=C1C2CCCCN2C(=O)N1CCCCN1CCN(c2ccccc2Oc2ccccc2)CC1 (stereo unspecified),-5,0,-7,-15,84*
CCOC(=O)c1cc(NC(=O)c2ccc(Cl)cc2)c(=O)n2c1oc1ccc(Cl)cc12,-20,1,0,15,32*
CCN(CC)CCn1c(NS(=O)(=O)c2ccc(C)cc2)nc2ccccc21,-40,0,-2,-19,51*
CCOc1ccc(OCC(O)CN2CCc3ccccc3C2)cc1 (stereo unspecified),-9,3,-1,-22,50*
COc1cccc(-c2nc(S(=O)(=O)c3ccc(Cl)cc3)c(NCc3ccccc3)o2)c1,·,·,·,8,·
CCc1ccc(S(=O)(=O)c2nnn3c2nc(Nc2ccc(F)cc2)c2cc(Cl)ccc23)cc1,·,0,·,8,·
Cc1ccc(COc2coc(CN3CCN(C(=O)c4ccco4)CC3)cc2=O)cc1,-12,24,3,9,-5
NNC(=O)CN1C(c2ccccc2)=Nc2ccc(Br)cc2C1c1ccccc1 (stereo unspecified),-17,0,-6,-32,81*
COc1cc(C2NC(=O)NC(C)=C2C(=O)OCc2ccc(C)cc2)cc(OC)c1O (stereo unspecified),-3,1,0,23,-6
CCN(c1cccc(C(F)(F)F)c1)S(=O)(=O)c1ccc2c(c1)CCN2C(C)=O,-26,0,-1,-9,31*
SMILES,D2 PAM-1,D2 ag-1,D2 ag-2,D2 PAM-2,D2 antagonist
COCCCn1c(SCC(=O)c2c(N)n(C3CC3)c(=O)[nH]c2=O)nnc1-c1ccccc1Cl,-5,·,-2,·,·
CCOc1ccc(NC(=O)Cn2nnc(C(=O)OC)c2C(=O)OC)cc1,·,1,·,4,·
Cc1ccccc1-n1ncc(C(C)NC(=O)c2ccccc2)c1C (stereo unspecified),-1,-1,3,4,36*
Cc1cc2cc(CN(Cc3ccc4c(c3)OCO4)Cc3nnnn3C3CCCC3)c(=O)[nH]c2cc1C,-7,0,-2,-3,-15
S=C(NCC1CCCO1)Nc1ccc(Nc2ccccc2)cc1 (stereo unspecified),-9,1,-1,-4,40*
Cc1ccc(C(=O)NCCC(C)C)cc1NC(=O)c1nsc2ccccc12,·,·,·,-1,·
CC12CCC(=O)N1C(C(=O)NCCc1ccc(S(N)(=O)=O)cc1)CS2 (stereo unspecified),-5,0,-3,-3,0
c1cncc(CSc2ccc(-c3cccnc3)nn2)c1,3,1,2,3,12
O=C(CSc1nnc(-c2cccnc2)n1Cc1ccccc1)NCc1ccccc1,-10,0,-1,-5,35*
CS(=O)(=O)N(CC(=O)N1CCOCC1)c1cccc(Cl)c1,-2,·,-3,·,·
O=c1c2c(nc3cc(-c4ccc(Br)cc4)[nH]n13)CCCC2,-13,11,-2,-27,54*
CON/C=C(\C=Nc1ccc(Cl)cc1Cl)c1ncc(C(F)(F)F)cc1Cl,-3,1,-2,-5,19
O=C(Nc1ccc2nc(SCC(=O)N3CCCc4ccccc43)sc2c1)c1ccccc1,·,4,·,5,·
C/C(N)=C(/C#N)C(=O)CSc1nnc(Nc2ccccc2)s1,10,-1,10,22,49*
O=C(O)c1ccccc1SCC(=O)N1CCCCC1,3,0,-1,3,0
COc1ccc2nc(SC)c(C#N)cc2c1,5,-1,0,-5,55*
CN(C)C(CNC(=O)c1ccc(C(=O)c2ccccc2)cc1)c1ccccc1 (stereo unspecified),-13,0,-6,-18,-9
Cc1ccccc1NCC(=O)N/N=C/C(Br)=C/c1ccccc1,-8,-1,0,33*,-6
COc1cc(C(=O)OC(C)CN2CCOCC2)cc(OC)c1OC (stereo unspecified),-13,-1,-1,1,40*!
CCC(Sc1nc2cc(OC)c(OC)cc2c(=O)n1Cc1ccc(OC)cc1)C(=O)NCCOC (stereo unspecified),-2,0,-2,31*!,-1
Cc1ccc(S(=O)(=O)CC(=O)Nc2ncc([N+](=O)[O-])s2)cc1,-12,-3,-6,4,-15
CCN(CC)S(=O)(=O)c1cc(NC(=O)C(C)N2CCN(c3ccccn3)CC2)ccc1C (stereo unspecified),5,35*,4,-21,15
